# PubChem BioAssay
# Active and inactive are the calls of the source. Unless noted, no rule for the calls is given here.
# Columns and labels:
# [1] = system: Wnt5a (protein binding on small-molecule microarray); assay: Wnt5a binders on small-molecule microarray, primary screen, biophysical, 635/667 nm fluorescence (AID 1142); settings: 635 nm fluorescence, higher = more signal;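 also: fluorescence read at 667 nm with signal to noise per printed feature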
# [2] = cell viability in Huh7 cells, primary screen, cytotoxicity control for HCV replication inhibitor project, CellTiter-Glo luminescence, basal, 48 h (AID 1143); settings: Huh7 HCV replicon, higher = more signal, called active from +8 up or from −8 down;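 also: Huh7 hepatoma cells carrying a hepatitis C replication reporter with no stimulus; test concentration not given here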
# [3] = P. aeruginosa biofilm formation inhibitors, primary screen, PAO1 strain, BacTiter-Glo luminescence, LB-PBS (AID 1144); settings: 12 h, higher = more signal
# [4] = CREB reporter modulators without forskolin, primary screen, cell-based, PC12, CRE-LacZ reporter, unstimulated (AID 1145); settings: no forskolin, luminescence, 4.5 h, higher = more signal, called active from +8 up or from −8 down
# [5] = CREB reporter modulators under forskolin, primary screen, cell-based, PC12, CRE-LacZ reporter, forskolin-stimulated (AID 1146); settings: luminescence, 4.5 h, higher = more signal, called active from +8 up or from −8 down;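 also: PC12 cells with 6xCRE LacZ reporter stimulated by forskolin 10 µM; beta-galactosidase reporter signal reflecting CREB driven transcription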
# [6] = biological target: Streptavidin (Streptomyces avidinii) (UniProt P22629); assay: streptavidin binders on small-molecule microarray, primary screen, artefact control for SMM compound annotation, biophysical, 635/667 nm fluorescence (AID 1147); settings: streptavidin binding, higher = more signal;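 also: signal reflects streptavidin binding to arrayed compounds as a control protein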
# Sequence of Streptavidin (Streptomyces avidinii) (P22629 whole entry, looked up): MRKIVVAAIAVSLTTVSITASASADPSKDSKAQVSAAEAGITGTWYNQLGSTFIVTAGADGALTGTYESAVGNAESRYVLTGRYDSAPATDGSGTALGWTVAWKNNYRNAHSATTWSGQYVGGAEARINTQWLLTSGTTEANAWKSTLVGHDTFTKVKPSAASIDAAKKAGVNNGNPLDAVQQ
# [7] = small-molecule binders of probe aInhba, primary screen, biochemical, small-molecule microarray, 635/667 nm fluorescence (AID 1148); settings: higher = more signal;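 also: score merges 667nm spot fluorescence with signal-to-noise for antibody binding to printed compounds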
# Torsin-1A (Homo sapiens) [8] = biological target: Torsin-1A (Homo sapiens) (UniProt O14656); assay: torsin A binders from cell lysate, primary screen, small-molecule microarray, wild-type, 635/667 nm (AID 1149); settings: COS7 hTOR1A-WT lysate, 635 nm fluorescence, higher = more signal
# Sequence of Torsin-1A (Homo sapiens) (O14656 whole entry, looked up): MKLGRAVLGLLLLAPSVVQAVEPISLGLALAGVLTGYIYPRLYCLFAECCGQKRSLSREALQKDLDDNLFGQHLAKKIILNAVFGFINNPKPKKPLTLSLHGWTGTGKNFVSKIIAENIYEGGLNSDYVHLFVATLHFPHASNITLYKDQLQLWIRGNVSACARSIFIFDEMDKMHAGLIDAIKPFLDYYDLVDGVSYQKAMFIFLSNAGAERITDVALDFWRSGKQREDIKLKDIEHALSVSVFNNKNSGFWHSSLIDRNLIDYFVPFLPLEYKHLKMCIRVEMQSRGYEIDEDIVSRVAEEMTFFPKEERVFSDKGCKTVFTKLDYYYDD
# Torsin-1A (Homo sapiens) [9] = biological target: Torsin-1A (Homo sapiens) (UniProt O14656); assay: small-molecule binders of mutant TOR1A in lysate, primary screen, cell lysate, small-molecule microarray, COS7 lysate, 635/667 nm fluorescence (AID 1150); settings: COS7 hTOR1A mutant lysate, 635 nm fluorescence, higher = more signal;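 also: score pools 667 nm emission and signal to noise measuring lysate protein binding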
# [10] = system: Sonic hedgehog protein (Shh); assay: small-molecule binders of Shh protein, primary screen, biochemical, small-molecule microarray, 635/667 nm fluorescence (AID 1151); settings: small-molecule microarray binding, 635 nm fluorescence; higher = more signal;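 also: Shh protein binding to compounds spotted on small-molecule microarray slides; score combines spot fluorescence intensity with signal-to-noise across triplicate slides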
# [11] = E. coli DRC41 culture turbidity changes, primary screen, E. coli filamentation inducer project, strain DRC41, OD650, 48 h (AID 1152);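 also: E. coli MC1000 strain DRC41 lacking acrAB efflux pump and sulA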; settings: E. coli DRC41 (acrAB sulA), higher = more signal, called active from +8 up or from −8 down
# [12] = small-molecule binders of probe aLefty1, primary screen, biochemical, small-molecule microarray, 635/667 nm fluorescence (AID 1153); settings: higher = more signal;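 also: score merges spot fluorescence with signal-to-noise ratio from the scanned slide images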
# [13] = PSAC antagonists in infected red cells, primary screen, cell-based, P. falciparum Indochina, OD700, 1 h (AID 1154); settings: P. falciparum Indochina infected RBC osmotic lysis, higher = more signal, called active from +8 up or from −8 down
# [14] = PSAC antagonists in infected red cells, primary screen, cell-based, P. falciparum Indochina, OD700, 2 h (AID 1155);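 also: lysis reports solute entry through the parasite surface anion channel PSAC; channel blockers reduce lysis of infected cells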; settings: P. falciparum Indochina infected erythrocytes, osmotic lysis OD700; higher = more signal, called active from +8 up or from −8 down
# [15] = osmotic lysis modulators in infected erythrocytes, primary screen, PSAC antagonist project, cell-based, P. falciparum Indochina, OD700, 3 h (AID 1156); settings: higher = more signal, called active from +8 up or from −8 down
# [16] = PSAC antagonists in infected red cells, primary screen, cell-based, P. falciparum Indochina, OD700, 18 h (AID 1157); settings: P. falciparum Indochina infected erythrocytes, osmotic lysis OD700, 18 h; higher = more signal, called active from +8 up or from −8 down
# [17] = modulators of S6 phosphorylation in cells, primary screen, cell-based, A549, cytoblot, luminescence, serum-stimulated (AID 1158); settings: A549 phospho-S6 cytoblot, 5 h, higher = more signal;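 also: serum-stimulated A549 lung adenocarcinoma cells; signal is phosphorylated S6 detected by cytoblot immunostaining with HRP secondary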
# [18] = biological target: NADPH oxidase 2 (Homo sapiens) (UniProt P04839); assay: NOX2-dependent H2O2 signal modulators, primary screen, NOX inhibitor project, cell-based, HEK293-NOX2, PMA-stimulated, Amplex Red fluorescence (AID 1159); settings: 45 min, higher = more signal, called active from +8 up or from −8 down; also: test concentration not given here
# Sequence of NADPH oxidase 2 (Homo sapiens) (P04839 whole entry, looked up): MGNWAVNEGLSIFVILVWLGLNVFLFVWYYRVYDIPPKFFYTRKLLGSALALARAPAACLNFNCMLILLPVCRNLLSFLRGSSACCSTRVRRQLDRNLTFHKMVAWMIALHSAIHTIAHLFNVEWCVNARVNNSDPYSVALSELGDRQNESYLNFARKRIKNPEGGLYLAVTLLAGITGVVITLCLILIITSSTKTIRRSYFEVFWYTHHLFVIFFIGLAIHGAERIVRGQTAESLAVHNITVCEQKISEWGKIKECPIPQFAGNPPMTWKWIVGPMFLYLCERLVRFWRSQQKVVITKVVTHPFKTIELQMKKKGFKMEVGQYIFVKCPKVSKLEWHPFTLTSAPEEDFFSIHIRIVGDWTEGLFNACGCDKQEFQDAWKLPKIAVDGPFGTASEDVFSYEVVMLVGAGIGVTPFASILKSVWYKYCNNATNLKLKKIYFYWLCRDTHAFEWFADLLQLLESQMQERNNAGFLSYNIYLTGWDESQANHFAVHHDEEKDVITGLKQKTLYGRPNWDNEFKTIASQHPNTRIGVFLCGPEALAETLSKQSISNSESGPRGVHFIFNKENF
# [19] = biological target: NADPH oxidase 4 (Homo sapiens) (UniProt Q9NPH5); assay: NOX4-dependent H2O2 signal modulators, primary screen, NOX inhibitor project, cell-based, HEK293-NOX4, tetracycline-induced, Amplex Red fluorescence (AID 1160); settings: 45 min, higher = more signal, called active from +8 up or from −8 down
# Sequence of NADPH oxidase 4 (Homo sapiens) (Q9NPH5 whole entry, looked up): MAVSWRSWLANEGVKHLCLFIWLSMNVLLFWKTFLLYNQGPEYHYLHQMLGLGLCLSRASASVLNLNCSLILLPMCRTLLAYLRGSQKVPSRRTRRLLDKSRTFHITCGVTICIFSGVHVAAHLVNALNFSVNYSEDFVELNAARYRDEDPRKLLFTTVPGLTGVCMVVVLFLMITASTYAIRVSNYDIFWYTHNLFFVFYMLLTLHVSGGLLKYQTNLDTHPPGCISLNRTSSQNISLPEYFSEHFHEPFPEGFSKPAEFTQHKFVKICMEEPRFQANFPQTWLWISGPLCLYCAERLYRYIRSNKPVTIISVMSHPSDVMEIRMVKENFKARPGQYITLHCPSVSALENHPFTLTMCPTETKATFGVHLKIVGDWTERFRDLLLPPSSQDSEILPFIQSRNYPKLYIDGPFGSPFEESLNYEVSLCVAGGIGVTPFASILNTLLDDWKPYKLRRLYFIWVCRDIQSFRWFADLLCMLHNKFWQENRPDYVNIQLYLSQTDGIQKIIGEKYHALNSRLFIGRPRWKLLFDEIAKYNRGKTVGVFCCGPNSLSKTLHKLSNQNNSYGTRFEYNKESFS
# [20] = biological target: NADPH oxidase 5 (Homo sapiens) (UniProt Q96PH1); assay: NOX5-dependent H2O2 signal modulators, primary screen, NOX inhibitor project, cell-based, HEK293-NOX5, Amplex Red fluorescence (AID 1161); settings: HEK293-NOX5, ionomycin, 45 min, higher = more signal
# Sequence of NADPH oxidase 5 (Homo sapiens) (Q96PH1 whole entry, looked up): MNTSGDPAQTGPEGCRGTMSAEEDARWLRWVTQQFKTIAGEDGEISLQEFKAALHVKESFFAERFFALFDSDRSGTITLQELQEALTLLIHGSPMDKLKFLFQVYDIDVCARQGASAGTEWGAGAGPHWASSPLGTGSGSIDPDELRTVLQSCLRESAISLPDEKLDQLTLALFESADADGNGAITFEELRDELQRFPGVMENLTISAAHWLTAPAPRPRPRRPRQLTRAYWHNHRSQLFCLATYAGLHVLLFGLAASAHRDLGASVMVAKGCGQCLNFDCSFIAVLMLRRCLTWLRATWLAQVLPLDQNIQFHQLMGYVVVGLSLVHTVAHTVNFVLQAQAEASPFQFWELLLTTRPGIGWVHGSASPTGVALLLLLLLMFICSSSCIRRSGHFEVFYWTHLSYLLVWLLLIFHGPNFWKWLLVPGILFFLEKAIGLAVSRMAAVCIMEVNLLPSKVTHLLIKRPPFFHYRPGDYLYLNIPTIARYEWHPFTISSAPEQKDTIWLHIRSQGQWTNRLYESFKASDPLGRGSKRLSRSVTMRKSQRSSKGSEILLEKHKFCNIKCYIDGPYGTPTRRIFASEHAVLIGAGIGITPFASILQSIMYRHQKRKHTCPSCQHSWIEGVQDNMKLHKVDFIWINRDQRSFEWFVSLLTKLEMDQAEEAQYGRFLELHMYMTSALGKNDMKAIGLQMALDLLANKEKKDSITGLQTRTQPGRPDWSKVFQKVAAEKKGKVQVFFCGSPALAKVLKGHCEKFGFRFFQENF
SMILES,composite z-score [1],z-score [2],z-score [3],z-score [4],z-score [5],composite z-score [6],composite z-score [7],composite z-score (Torsin-1A (Homo sapiens) [8]),composite z-score (Torsin-1A (Homo sapiens) [9]),composite z-score [10],z-score [11],composite z-score [12],z-score [13],z-score [14],z-score [15],z-score [16],z-score [17],z-score [18],z-score [19],z-score [20]
C[C@@]1([C@@H](NC(=O)c2ccc(-c3ccccc3)cc2)c2ccc(Cl)cc2)C[C@H]1C1CCCCC1,0.271,-1.18 (inactive),-0.123 (inactive),0.972 (inactive),0.829 (inactive),1.35,0.289,0.564,0.0484,-0.106,-1.28 (inactive),0.284,15.8 (active),3.36 (inactive),-0.0758 (inactive),1.11 (inactive),-0.216,-0.75 (inactive),0.205 (inactive),0.644
CCCC[C@@H]1C[C@H]1[C@@H](NC(=O)c1cccs1)c1ccc(-c2ccccc2)cc1,-0.0739,-2.14 (inactive),-0.218 (inactive),1.35 (inactive),2.05 (inactive),0.0523,0.0541,-0.473,-0.0352,1.73,-1.89 (inactive),0.142,2.41 (inactive),0.856 (inactive),-0.398 (inactive),0.668 (inactive),-0.993,-0.939 (inactive),-0.827 (inactive),0.936
CCOC(=O)C[C@H]1[C@H](OC(=O)c2ccccc2-c2ccccc2)[C@@H](NC(=O)CC(C)C)c2cc(OCCCO)ccc2N1C(=O)Cc1ccc(OC)cc1,-0.0051,-0.386 (inactive),0.393 (inactive),6.91 (inactive),0.0967 (inactive),0.0802,-0.179,0.0776,0.199,0.222,-0.892 (inactive),-0.0094,2.71 (inactive),0.317 (inactive),0.587 (inactive),0.207 (inactive),0.633,-0.234 (inactive),1.21 (inactive),-0.33
COc1cc(COC(C)=O)ccc1OC(C)=O,1.27,-1.68 (inactive),-1.48 (inactive),1.42 (inactive),68.7 (active),-0.114,0.257,0.343,0.141,0.857,3.19 (inactive),0.383,-1.49 (inactive),-0.983 (inactive),-1.76 (inactive),-2.3 (inactive),1.29,-4.55 (inactive),-0.433 (inactive),-0.154
N#Cc1ccc(NN2C(C(O)C(c3ccccc3)c3ccccc3)C=CC3C(=O)N(c4ccccc4)C(=O)C32)cc1 (stereo not given),0.382,-0.919 (inactive),-0.731 (inactive),0.243 (inactive),-0.69 (inactive),1.21,0.204,0.604,0.274,-0.634,-0.0948 (inactive),0.651,5.66 (inactive),0.96 (inactive),0.891 (inactive),1.24 (inactive),0.151,-1.99 (inactive),-2.82 (inactive),-2.49
CCC[C@@H]1C[C@@]1(CCC)[C@@H](NS(=O)(=O)c1cccc2cccnc12)c1ccc(Cl)cc1,0.0298,-2.15 (inactive),-0.0939 (inactive),-0.754 (inactive),0.852 (inactive),0.633,0.0966,-0.405,0.177,-1.33,-1.61 (inactive),0.617,0.0126 (inactive),0.765 (inactive),-1.01 (inactive),1.01 (inactive),0.883,-0.357 (inactive),-0.382 (inactive),0.127
C=C(/C(=C/C[C@H](OC(C)=O)c1ccccc1OCCO)c1cnc2ccccc2c1)C(C)C,0.025,-1.61 (inactive),0.445 (inactive),4.98 (inactive),1.49 (inactive),0.533,0.0543,0.316,0.0233,1.09,-0.564 (inactive),-0.0654,9.77 (active),1.55 (inactive),1.29 (inactive),0.724 (inactive),0.193,-0.353 (inactive),-0.402 (inactive),-1.08
COC(=O)[C@@]1(Cc2ccc(F)cc2)[C@H]2c3cc(C(=O)N(C)C)n(Cc4cc(F)c(F)c(F)c4)c3C[C@H]2CN1C(=O)c1ccccc1,0.283,-3 (inactive),0.459 (inactive),1.53 (inactive),0.578 (inactive),1.25,1.08,-0.272,0.193,-0.176,-1.42 (inactive),0.5,4.21 (inactive),0.548 (inactive),0.365 (inactive),1.16 (inactive),-0.359,0.525 (inactive),2.18 (inactive),1.26
